Measured values reported in PubChem BioAssay (NCATS).
Records with an inconclusive call do not appear. Entries that show only a call come without a potency. The source made the active and inactive calls. The call rests on the fitted dose curve; in most records, active means well fitted cell-killing curve with a large enough effect; inconclusive means small, poorly fitted or top-dose-only effect; inactive means flat fitted curve, though single readings scatter.

Test: Cell Viability - LYMP2-002 (AID 977);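 further: compound exposure lasted 24 h at 37 °C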
Details: LYMP2-002 lymphoblastoid cell viability, qHTS; series mostly up to 92.2 µM
In short: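 In this qHTS viability screen, 2500 human lymphoblastoid cells per well receive compound for 24 hr at 37 C, and luciferase-based ATP luminescence gives the viability signal. Tetraoctylammonium bromide serves as positive control.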

Row | SMILES | outcome
1 | Oc1ccc(Cl)cc1 | inactive
2 | COP(=S)(OC)Oc1ccc(SC)c(C)c1 | inactive
3 | CC(C)c1cccc(C(C)C)c1O | inactive
4 | C[C@]12CCC(=O)C=C1CC[C@@H]1[C@@H]2CC[C@]2(C)C(=O)CC[C@@H]12 | inactive
5 | CCC(C)(C)c1ccc(O)cc1 | inactive
6 | C[C@]12CCC(=O)C=C1CC[C@@H]1[C@@H]2CC[C@@]2(C)[C@H]1CC[C@]2(C)O | inactive
7 | CCCC(C)(COC(N)=O)COC(N)=O | inactive
8 | CN1C[C@H](C(=O)N[C@]2(C)O[C@@]3(O)[C@@H]4CCCN4C(=O)[C@H](Cc4ccccc4)N3C2=O)C=C2c3cccc4[nH]cc(c34)C[C@H]21 | inactive
9 | C[C@]1(O)CC[C@H]2[C@@H]3CCC4=CC(=O)CC[C@]4(C)[C@@]3(F)[C@@H](O)C[C@@]21C | inactive
10 | COc1cc(OC)c(OC)cc1C=O | inactive
11 | CCOC(=O)CC(SP(=S)(OC)OC)C(=O)OCC (stereo not drawn) | inactive
12 | Clc1ccc(C(c2ccc(Cl)cc2)C(Cl)(Cl)Cl)cc1 | inactive
13 | CC(C)NC(C)C | inactive
14 | Nc1ccccc1C(=O)O | inactive
15 | COC(=O)C(c1ccccc1)C1CCCCN1 (stereo not drawn) | inactive
16 | O=C(O)CCCc1ccc(N(CCCl)CCCl)cc1 | inactive
17 | NCCc1ccc(O)cc1 | inactive
18 | O=P1(N(CCCl)CCCl)NCCCO1 (stereo not drawn) | inactive

Test: Cell Viability - LYMP2-006 (AID 978);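 further: cells exposed to compound for 24 hours; nearly all actives have a fitted effect of over 60% in size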
Details: LYMP2-006 lymphoblastoid cell viability, qHTS; series mostly up to 92.2 µM
In short: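 Human lymphoblastoid cells (LYMP2-006), 2500/well in complete medium, were treated with compound for 24 hr at 37 C. Cellular ATP was read by CellTiter-Glo luminescence after 30 min, and AC50 values came from Hill-equation fits of concentration-response data.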

Row | SMILES | outcome
19 | Oc1ccc(Cl)cc1 | inactive
20 | COP(=S)(OC)Oc1ccc(SC)c(C)c1 | inactive
21 | CC(C)c1cccc(C(C)C)c1O | inactive
22 | C[C@]12CCC(=O)C=C1CC[C@@H]1[C@@H]2CC[C@]2(C)C(=O)CC[C@@H]12 | inactive
23 | CCC(C)(C)c1ccc(O)cc1 | inactive
24 | C[C@]12CCC(=O)C=C1CC[C@@H]1[C@@H]2CC[C@@]2(C)[C@H]1CC[C@]2(C)O | inactive
25 | CCCC(C)(COC(N)=O)COC(N)=O | inactive
26 | CN1C[C@H](C(=O)N[C@]2(C)O[C@@]3(O)[C@@H]4CCCN4C(=O)[C@H](Cc4ccccc4)N3C2=O)C=C2c3cccc4[nH]cc(c34)C[C@H]21 | inactive
27 | C[C@]1(O)CC[C@H]2[C@@H]3CCC4=CC(=O)CC[C@]4(C)[C@@]3(F)[C@@H](O)C[C@@]21C | inactive
28 | COc1cc(OC)c(OC)cc1C=O | inactive
29 | CCOC(=O)CC(SP(=S)(OC)OC)C(=O)OCC (stereo not drawn) | inactive
30 | Clc1ccc(C(c2ccc(Cl)cc2)C(Cl)(Cl)Cl)cc1 | inactive
31 | CC(C)NC(C)C | inactive
32 | Nc1ccccc1C(=O)O | inactive
33 | COC(=O)C(c1ccccc1)C1CCCCN1 (stereo not drawn) | inactive
34 | Nc1ccccc1 | inactive
35 | O=C(O)CCCc1ccc(N(CCCl)CCCl)cc1 | inactive
36 | NCCc1ccc(O)cc1 | inactive
37 | O=P1(N(CCCl)CCCl)NCCCO1 (stereo not drawn) | inactive

Test: Cell Viability - LYMP2-007 (AID 979);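 further: cells exposed to compound for 24 h before reading; nearly all actives have a fitted effect of over 60% in size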
Details: LYMP2-007 lymphoblastoid cell viability; series mostly up to 92.2 µM
In short: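 qHTS cytotoxicity: 2500 cells/well, 5 hr 37 C settle, compound 24 hr 37 C, CellTiter-Glo 30 min RT, luminescence. Decrease in ATP = toxicity. AC50 by standard Hill equation; tetraoctylammonium bromide positive control.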

Row | SMILES | outcome
38 | Oc1ccc(Cl)cc1 | inactive
39 | COP(=S)(OC)Oc1ccc(SC)c(C)c1 | inactive
40 | CC(C)c1cccc(C(C)C)c1O | inactive
41 | C[C@]12CCC(=O)C=C1CC[C@@H]1[C@@H]2CC[C@]2(C)C(=O)CC[C@@H]12 | inactive
42 | CCC(C)(C)c1ccc(O)cc1 | inactive
43 | C[C@]12CCC(=O)C=C1CC[C@@H]1[C@@H]2CC[C@@]2(C)[C@H]1CC[C@]2(C)O | inactive
44 | CCCC(C)(COC(N)=O)COC(N)=O | inactive
45 | CN1C[C@H](C(=O)N[C@]2(C)O[C@@]3(O)[C@@H]4CCCN4C(=O)[C@H](Cc4ccccc4)N3C2=O)C=C2c3cccc4[nH]cc(c34)C[C@H]21 | inactive
46 | C[C@]1(O)CC[C@H]2[C@@H]3CCC4=CC(=O)CC[C@]4(C)[C@@]3(F)[C@@H](O)C[C@@]21C | inactive
47 | COc1cc(OC)c(OC)cc1C=O | inactive
48 | CCOC(=O)CC(SP(=S)(OC)OC)C(=O)OCC (stereo not drawn) | inactive
49 | Clc1ccc(C(c2ccc(Cl)cc2)C(Cl)(Cl)Cl)cc1 | inactive
50 | CC(C)NC(C)C | inactive
51 | Nc1ccccc1C(=O)O | inactive
52 | COC(=O)C(c1ccccc1)C1CCCCN1 (stereo not drawn) | inactive
53 | Nc1ccccc1 | inactive
54 | NCCc1ccc(O)cc1 | inactive
55 | O=P1(N(CCCl)CCCl)NCCCO1 (stereo not drawn) | inactive

Test: Cell Viability - LYMP2-010 (AID 981);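 further: cells exposed to compound for 24 hours at 37 °C; nearly all actives have a fitted effect of over 55% in size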; further: potency means the concentration at half of the fitted maximal effect
Details: LYMP2-010 lymphoblastoid cell viability, qHTS; series mostly up to 92.2 µM
In short: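 qHTS cytotoxicity, 1536-well: 2500 cells/well, 5 hr settle, 24 hr compound at 37 C, CellTiter-Glo 30 min RT, luminescence read. Decrease in ATP = toxicity; AC50 via standard Hill equation. Positive control tetraoctylammonium bromide.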

Row | SMILES | Potency
56 | Oc1ccc(Cl)cc1 | inactive
57 | COP(=S)(OC)Oc1ccc(SC)c(C)c1 | inactive
58 | CC(C)c1cccc(C(C)C)c1O | inactive
59 | C[C@]12CCC(=O)C=C1CC[C@@H]1[C@@H]2CC[C@]2(C)C(=O)CC[C@@H]12 | inactive
60 | CCC(C)(C)c1ccc(O)cc1 | inactive
61 | C[C@]12CCC(=O)C=C1CC[C@@H]1[C@@H]2CC[C@@]2(C)[C@H]1CC[C@]2(C)O | inactive
62 | CCCC(C)(COC(N)=O)COC(N)=O | inactive
63 | C[C@]1(O)CC[C@H]2[C@@H]3CCC4=CC(=O)CC[C@]4(C)[C@@]3(F)[C@@H](O)C[C@@]21C | inactive
64 | COc1cc(OC)c(OC)cc1C=O | inactive
65 | CCOC(=O)CC(SP(=S)(OC)OC)C(=O)OCC (stereo not drawn) | inactive
66 | Clc1ccc(C(c2ccc(Cl)cc2)C(Cl)(Cl)Cl)cc1 | inactive
67 | CC(C)NC(C)C | inactive
68 | Nc1ccccc1C(=O)O | inactive
69 | COC(=O)C(c1ccccc1)C1CCCCN1 (stereo not drawn) | inactive
70 | Nc1ccccc1 | inactive
71 | O=C(O)CCCc1ccc(N(CCCl)CCCl)cc1 | 31.6 µM (active)
72 | NCCc1ccc(O)cc1 | inactive
73 | O=P1(N(CCCl)CCCl)NCCCO1 (stereo not drawn) | inactive
